Inconclusive results are not listed. Calls of active or inactive are those of the source. Unless noted, calls come from the whole dose curve; as a rule, active = well fitted curve in either direction with a large enough effect (not every such curve was filed as active); inconclusive = small, poorly fitted or top-dose-only effect, or another doubt; inactive = flat fitted curve, though single readings scatter.

This is an account of results in PubChem BioAssay (NCATS).

Assay [1] has as its target Lysosomal acid glucosylceramidase (Homo sapiens) (UniProt P04062). In words: Glucocerebrosidase-p2 (AID 348; in the data active = potency below about 10 µM; note: potency is the fitted concentration of half-maximal effect). The note with it: purified GBA, blue fluorogenic substrate, 40 min. Put shortly: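 Compounds titrated from 0.6 nM upwards against 0.2 nM enzyme in pH 5.9 citric acid/KH2PO4, taurocholate, tween-20; blue fluorogenic substrate 80 uM, 40 min room temperature, stopped and read Ex 365/Em 440 for AC50.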

Assay [2] in a line: NFAT Signaling Pathway (AID 444).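 Note: carbachol stimulus at about its EC50 of 1 µM final; % is set by controls: 0 for no effect and ±100 for the full control effect.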 The note with it: Jurkat NFAT-bla M1, carbachol, beta-lactamase ratio, 5 h; at 7.69 µM (top of the series) unless noted. The gist of the method:
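Jurkat cells with NFAT-driven β-lactamase reporter and co-expressed M1 receptor, stimulated with carbachol (final 1 uM, ~EC50), compound titration, 5 h at 37 °C. CCF4 loaded 1 h at RT; 460/530 nm ratio gave %activity and AC50.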

A short description of assay [3]: Stat Signaling Pathway (AID 446).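 Note: ME-180 cervical cancer cells given 40 pM IL-6 alongside compound; SIE-controlled beta-lactamase reporter measured as 460/530 nm FRET emission ratio; % is set by controls: 0 for no effect and ±100 for the full control effect.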 The following applies: ME-180 SIE beta-lactamase reporter, IL-6 stimulated, 5 h; at 7.69 µM (top of the series) unless noted. The gist of the method: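 IL-6/STAT signaling read in ME-180 cells via an SIE beta-lactamase reporter. Stimulus was 40 pM IL-6 (its AC50) for 5 hrs, so both activation and inhibition register.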
In assay [4] the target is Glucocorticoid receptor (Homo sapiens) (UniProt P04150). Put plainly: GR-EFC Redistribution (AID 451; calls by dose curve; note: potency is the fitted concentration of half-maximal effect). The note with it: CHO-K1 GR-EFC translocation, beta-gal luminescence, 2 h. Put shortly:
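CHO-K1 cells expressing nuclear EA and GR-ED fragments of b-gal; compounds titrated up to 46 uM final, 2 h at 37 C. GR nuclear translocation read as complemented b-gal luminescence after 1 h RT detection.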

The target of assay [5] is Mitogen-activated protein kinase 10 (Mus musculus) (UniProt Q61831). Put plainly: JNK3 AlphaScreen Assay (AID 530).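 Note: kinase came from lysate of stimulated human HepG2 cells; signal reports phosphorylation of biotinylated GST-cJun 1-79 at Ser73 with 10 µM ATP; % is set by controls: 0 for no effect and ±100 for the full control effect.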 The following applies: JNK3 lysate, c-Jun phosphorylation; series mostly up to 57.1 µM. The gist of the method: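 Pre-activated (IL-1β/TNFα) JNK3 in HepG2 lysates phosphorylates biotin-GST-cJun(1-79), 10 uM ATP; anti-phospho-cJun(Ser73) AlphaScreen read at room temperature, pH 7.6 Tris buffer. Compounds pre-incubated 15 min as titrations.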
(In Alpha technology, singlet oxygen from a donor bead excites a nearby acceptor bead.)

The target in assay [6] is 3',5'-cyclic-AMP phosphodiesterase 4B (Homo sapiens) (UniProt Q07343). In words: qHTS Assay for Inhibitors of PDE-IV (AID 607; active = well fitted activation curve with a large enough effect in the main read-out, with a control signal flat, not every such curve was filed as active; note: % of control where 0% means no effect). The following applies: HEK293 ACTOne CNG channel cells, membrane potential fluorescence; series mostly up to 22.9 µM. Put shortly: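 Live HEK293 cells with a modified cyclic nucleotide-gated (CNG) channel report intracellular cAMP via membrane-potential dye fluorescence (ex 535/em 590 nm). Endogenous PDE-IV was targeted. Compounds were tested at up to 22.9 uM final; RO 20-1724 100 uM served as control.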
Sequence of 3',5'-cyclic-AMP phosphodiesterase 4B (Homo sapiens) (Q07343 whole entry, looked up): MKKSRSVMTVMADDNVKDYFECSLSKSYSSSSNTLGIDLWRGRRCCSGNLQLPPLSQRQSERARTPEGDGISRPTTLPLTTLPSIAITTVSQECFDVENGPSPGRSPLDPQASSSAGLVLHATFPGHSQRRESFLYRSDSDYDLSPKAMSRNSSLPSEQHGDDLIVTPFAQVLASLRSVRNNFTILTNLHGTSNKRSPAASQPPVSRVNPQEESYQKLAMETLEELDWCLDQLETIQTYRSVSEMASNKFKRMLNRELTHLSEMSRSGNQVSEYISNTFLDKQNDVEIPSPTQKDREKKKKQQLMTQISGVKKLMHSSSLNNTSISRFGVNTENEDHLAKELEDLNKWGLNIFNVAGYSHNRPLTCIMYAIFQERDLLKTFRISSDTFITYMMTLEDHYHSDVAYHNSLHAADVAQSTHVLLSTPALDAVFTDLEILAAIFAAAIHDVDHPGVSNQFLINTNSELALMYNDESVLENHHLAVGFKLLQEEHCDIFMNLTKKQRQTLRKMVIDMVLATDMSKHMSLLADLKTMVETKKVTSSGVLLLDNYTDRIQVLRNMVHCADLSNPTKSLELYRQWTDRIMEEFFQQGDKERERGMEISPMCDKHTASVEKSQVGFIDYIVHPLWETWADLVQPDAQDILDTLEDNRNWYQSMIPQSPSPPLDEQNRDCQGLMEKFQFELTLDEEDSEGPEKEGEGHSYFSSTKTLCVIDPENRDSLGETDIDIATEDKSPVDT

Assay [7] is described as follows: qHTS Assay for Lipid Storage Modulators (AID 1519; calls by dose curve). The note with it: Drosophila S3 cells, BODIPY lipid droplet/cell ratio, laser cytometry, cells loaded with oleic acid; for activity change, negative = inhibition: at 57.5 µM (top of the series). The gist of the method: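 Cells seeded at 5,000 per well were treated with compounds over a concentration series and loaded with oleic acid (400 uM, as added). Lipid droplet fluorescence (488 nm excitation, 500-530 nm channel) was read by laser-scanning cytometry and normalized to 20 uM Triacsin C.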
For orientation: Quantitative high-throughput screening tests each substance at several concentrations.

Assay [8] in a line: Primary qHTS for small molecule stabilizers of the endoplasmic reticulum resident proteome: Secreted ER Calcium Modulated Protein (SERCaMP) assay (AID 1508630; active = well fitted curve in the direction sought with a large enough effect; an effect the other way counts as inactive or inconclusive; note: % is set by controls: 0 for no effect and ±100 for the full control effect). The note with it: SH-SY5Y GLuc-SERCaMP (Gaussia luciferase released on ER calcium loss) secretion, thapsigargin, luminescence; series mostly up to 38.4 µM. Put shortly: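 GLuc-SERCaMP-expressing SH-SY5Y cells, pretreated 16 h with compound, are challenged with thapsigargin to empty ER calcium stores; after 4 h, coelenterazine is added directly to the medium and luminescence is imaged.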

Assay [9] addresses Cytochrome P450 1A2 (Homo sapiens) (UniProt P05177). In words: p450-cyp1a2 (AID 410; calls by dose curve; note: potency is the fitted concentration of half-maximal effect;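 for activity change, negative = inhibition: -100% = full effect of reference inhibitor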). The following applies: recombinant CYP1A2, luciferin-ME demethylation, luminescence; series mostly up to 57 µM. The gist of the method:
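Luminescent readout of luciferin formed from Luciferin-ME by human CYP1A2; data normalized against complete inhibition by 57 uM furafylline. Enzyme 20nM, substrate 100uM at Km, 100mM KPO4 buffer, 60 min reaction at room temperature.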

For assay [10], the target named is Cytochrome P450 3A4 (Homo sapiens) (UniProt P08684). Put plainly: qHTS Assay for Activators of Cytochrome P450 3A4 (AID 885; active = well fitted curve in the direction sought with a large enough effect; an effect the other way counts as inactive or inconclusive; note: nearly all actives have a fitted effect of over 65% in size). The following applies: recombinant CYP3A4, Luciferin-PPXE luminescence, 60 min; series mostly up to 57.1 µM. The gist of the method:
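Quantitative HTS format: compounds preincubated with 20nM human CYP3A4 and Luciferin-PPXE substrate at KM, reaction started by NADPH regeneration, stopped after 60 min, luciferase luminescence read 20 min later.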

The target in assay [11] is Cytochrome P450 2D6 (Homo sapiens) (UniProt P10635). In words: qHTS Assay for Inhibitors and Substrates of Cytochrome P450 2D6 (AID 891; active = well fitted curve in the direction sought with a large enough effect; an effect the other way counts as inactive or inconclusive; note: potency is the fitted concentration of half-maximal effect; nearly all actives have a fitted effect of over 60% in size). The note with it: recombinant CYP2D6, luciferin-ME EGE luminescence; series mostly up to 57.1 µM. Put shortly:
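Human CYP2D6 (5 nM) with 30 uM Luciferin-ME EGE (at Km) in 100 mM KPO4, compound preincubated 10 min, then NADPH regeneration system for 60 min at room temperature. Luciferin read by luminescence; normalized to 1.43 uM quinidine.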

Assay [12] can be described thus: AP1 Signaling Pathway (AID 357). The note with it: ME-180 (cervical carcinoma) AP-1-bla reporter, EGF-induced, beta-lactamase ratio, 5 h; at 7.69 µM (top of the series) unless noted. The gist of the method: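 Beta-lactamase reporter under AP-1 response element, ME-180 background. Stimulus: EC50 EGF. Compound exposure 5 h, 37 °C. Detection: CCF4, 2.5 h RT, 460/530 nm. Values: AC50 from titration.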

Assay [13] deals with Glucocorticoid receptor (Homo sapiens) (UniProt P04150). Put plainly: GR-GFP Redistribution (AID 450;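 active = compounds whose dose series gives a full or clear partial fitted curve of increased nuclear translocation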; note: potency is the fitted concentration of half-maximal effect). The following applies: U2OS GR-GFP nuclear translocation, laser cytometry, 2 h.
Sequence of Glucocorticoid receptor (Homo sapiens) (P04150 whole entry, looked up, the tested form may be a part): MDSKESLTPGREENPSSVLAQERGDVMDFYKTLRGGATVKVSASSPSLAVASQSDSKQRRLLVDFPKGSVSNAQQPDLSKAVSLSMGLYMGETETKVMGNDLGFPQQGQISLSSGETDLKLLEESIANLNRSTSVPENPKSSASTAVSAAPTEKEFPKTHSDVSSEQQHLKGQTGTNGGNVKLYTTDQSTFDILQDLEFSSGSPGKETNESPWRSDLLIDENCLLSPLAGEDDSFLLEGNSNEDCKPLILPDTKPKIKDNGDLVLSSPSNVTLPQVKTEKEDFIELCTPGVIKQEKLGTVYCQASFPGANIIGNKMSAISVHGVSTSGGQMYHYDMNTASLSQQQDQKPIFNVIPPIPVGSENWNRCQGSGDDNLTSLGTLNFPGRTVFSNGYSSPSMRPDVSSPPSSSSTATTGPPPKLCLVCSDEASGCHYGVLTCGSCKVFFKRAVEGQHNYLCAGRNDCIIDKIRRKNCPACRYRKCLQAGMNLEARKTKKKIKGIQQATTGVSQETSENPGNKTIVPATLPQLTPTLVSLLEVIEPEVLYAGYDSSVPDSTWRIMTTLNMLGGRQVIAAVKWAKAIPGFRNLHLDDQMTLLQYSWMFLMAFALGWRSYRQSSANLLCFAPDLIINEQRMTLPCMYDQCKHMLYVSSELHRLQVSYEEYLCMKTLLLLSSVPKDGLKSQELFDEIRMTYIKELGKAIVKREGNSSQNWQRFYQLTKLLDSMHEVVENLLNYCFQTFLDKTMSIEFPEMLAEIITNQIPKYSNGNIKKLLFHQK
Assay [14] is described as follows: Confirmation and Secondary Assay for Modulators of Hemoglobin Beta Chain Splicing at IVS2 654 locus (AID 910; active = well fitted curve in the direction sought with a large enough effect; an effect the other way counts as inactive or inconclusive;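 note: HeLa cells stably carrying EGFP split by mutant beta-globin IVS2-654 intron; % of control where 0% means no effect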). The following applies: HeLa EGFP-654 splicing reporter, GFP fluorescence, 48 h; series mostly up to 38.3 µM. The gist of the method: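 HeLa cells stably expressing EGFP interrupted by β-globin IVS2-654 intron, seeded overnight in Opti-MEM/2% FCS, then treated 2 days at 37 °C. Restored splicing read as total peak GFP intensity per well by laser scanning cytometry (488 nm excitation, 500–520 nm emission); 500 nM antisense PNA as control.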

Assay [15] in a line: Confirmation and Secondary Assay for Modulators of Hemoglobin Beta Chain Splicing at IVS2 705 locus (AID 930; active = well fitted curve in the direction sought with a large enough effect; an effect the other way counts as inactive or inconclusive;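 note: HeLa cells stably expressing the EGFP-705 splicing reporter; GFP fluorescence per well restored by corrected splicing of the IVS2-705 intron in EGFP; % of control where 0% means no effect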). The following applies: HeLa EGFP-705 splicing reporter, GFP fluorescence, 48 h; series mostly up to 38.3 µM. Put shortly:
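First, HeLa EGFP-705 cells are seeded at 500/well in Optimem with 2% FCS and left overnight. Next, compound or DMSO is added for 2 days. Finally wells are laser-scanned and total peak GFP intensity scored.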

For assay [16], the target named is Ubiquitin carboxyl-terminal hydrolase 1 (Homo sapiens) (UniProt O94782). In words: Inhibitors of USP1/UAF1: Pilot qHTS (AID 504865; active = well fitted curve in the direction sought with a large enough effect; an effect the other way counts as inactive or inconclusive;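 note: rhodamine fluorescence freed from ubiquitin-rhodamine substrate followed over time; top concentration of the series differs between compounds; % is set by controls: 0 for no effect and ±100 for the full control effect; nearly all actives have a fitted effect of over 35% in size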). The note with it: purified USP1/UAF1, Ub-rhodamine cleavage fluorescence; series mostly up to 54.9 µM. The gist of the method: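 Deubiquitinase activity followed as kinetic rhodamine fluorescence release from 150 nM Ub-Rho. 1 nM USP1/UAF1 with compound, after 15 min room-temperature preincubation, in HEPES pH 7.8 buffer containing TCEP, EDTA, BSA and Tween-20.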
Sequence of Ubiquitin carboxyl-terminal hydrolase 1 (Homo sapiens) (O94782 whole entry, looked up): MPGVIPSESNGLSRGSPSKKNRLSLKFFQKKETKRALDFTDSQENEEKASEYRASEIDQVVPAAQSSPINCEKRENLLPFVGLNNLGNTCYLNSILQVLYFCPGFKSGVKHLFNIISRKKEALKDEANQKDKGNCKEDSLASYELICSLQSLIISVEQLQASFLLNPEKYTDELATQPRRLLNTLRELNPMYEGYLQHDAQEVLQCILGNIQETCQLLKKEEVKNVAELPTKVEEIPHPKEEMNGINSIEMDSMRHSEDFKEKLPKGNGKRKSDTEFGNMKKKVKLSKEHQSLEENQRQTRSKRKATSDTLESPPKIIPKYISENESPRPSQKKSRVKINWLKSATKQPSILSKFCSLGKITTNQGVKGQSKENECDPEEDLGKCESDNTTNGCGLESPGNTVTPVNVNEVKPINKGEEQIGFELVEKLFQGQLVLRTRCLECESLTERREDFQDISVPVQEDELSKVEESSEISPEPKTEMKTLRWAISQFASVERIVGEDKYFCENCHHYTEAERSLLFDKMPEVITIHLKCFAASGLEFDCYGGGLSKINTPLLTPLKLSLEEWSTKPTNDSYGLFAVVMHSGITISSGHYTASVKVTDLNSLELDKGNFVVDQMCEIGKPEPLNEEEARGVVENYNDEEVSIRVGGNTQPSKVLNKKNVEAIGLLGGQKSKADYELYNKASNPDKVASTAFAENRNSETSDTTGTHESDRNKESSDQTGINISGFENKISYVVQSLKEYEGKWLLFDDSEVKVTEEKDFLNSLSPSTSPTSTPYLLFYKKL

Assay [17] addresses Cytochrome P450 3A4 (Homo sapiens) (UniProt P08684). In words: qHTS Assay for Inhibitors and Substrates of Cytochrome P450 3A4 (AID 884; active = well fitted curve in the direction sought with a large enough effect; an effect the other way counts as inactive or inconclusive; note: potency is the fitted concentration of half-maximal effect; nearly all actives have a fitted effect of over 50% in size). The note with it: recombinant CYP3A4, Luciferin-PPXE luminescence; series mostly up to 57.1 µM. The gist of the method:
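20 nM human CYP3A4 with 25 uM Luciferin-PPXE (at KM) in 200 mM KPO4, preincubated 10 min with compound; NADPH regeneration started a 60 min RT reaction. Luciferin detected by luminescence, normalized to 57 uM ketoconazole as full inhibition.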

[18] abbreviates: measured here: cell count channel max response.
The mark [19] stands for this setting: measured here: lipid channel max response.

Sequence of Cytochrome P450 3A4 (Homo sapiens) (P08684 whole entry, looked up): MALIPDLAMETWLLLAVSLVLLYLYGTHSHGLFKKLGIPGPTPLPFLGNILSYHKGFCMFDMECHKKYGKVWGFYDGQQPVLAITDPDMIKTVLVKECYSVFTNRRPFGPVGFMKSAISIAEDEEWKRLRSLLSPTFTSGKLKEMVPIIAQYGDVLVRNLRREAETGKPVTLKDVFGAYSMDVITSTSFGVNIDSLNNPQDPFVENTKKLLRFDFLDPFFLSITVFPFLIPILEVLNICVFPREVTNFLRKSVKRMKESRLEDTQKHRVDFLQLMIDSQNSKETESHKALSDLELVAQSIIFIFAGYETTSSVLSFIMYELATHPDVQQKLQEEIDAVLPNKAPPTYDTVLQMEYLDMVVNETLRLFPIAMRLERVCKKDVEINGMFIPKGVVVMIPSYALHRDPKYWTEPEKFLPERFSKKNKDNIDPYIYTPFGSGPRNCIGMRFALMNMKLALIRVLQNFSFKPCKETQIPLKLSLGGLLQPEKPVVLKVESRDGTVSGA
Sequence of Cytochrome P450 1A2 (Homo sapiens) (P05177 whole entry, looked up): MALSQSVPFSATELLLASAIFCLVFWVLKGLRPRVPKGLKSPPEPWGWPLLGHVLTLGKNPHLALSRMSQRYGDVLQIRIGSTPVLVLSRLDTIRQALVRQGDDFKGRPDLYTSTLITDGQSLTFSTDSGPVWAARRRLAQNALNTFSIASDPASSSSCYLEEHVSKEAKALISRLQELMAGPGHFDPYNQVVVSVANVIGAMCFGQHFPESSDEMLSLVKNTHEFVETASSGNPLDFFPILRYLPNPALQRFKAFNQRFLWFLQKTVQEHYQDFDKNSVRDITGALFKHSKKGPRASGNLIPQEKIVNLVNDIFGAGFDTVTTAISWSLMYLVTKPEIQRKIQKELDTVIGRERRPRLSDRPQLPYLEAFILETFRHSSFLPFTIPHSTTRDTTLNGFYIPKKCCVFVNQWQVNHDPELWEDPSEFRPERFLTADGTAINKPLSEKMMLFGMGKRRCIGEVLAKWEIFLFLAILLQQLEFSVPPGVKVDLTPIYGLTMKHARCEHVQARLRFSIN
Sequence of Lysosomal acid glucosylceramidase (Homo sapiens) (P04062 whole entry, looked up): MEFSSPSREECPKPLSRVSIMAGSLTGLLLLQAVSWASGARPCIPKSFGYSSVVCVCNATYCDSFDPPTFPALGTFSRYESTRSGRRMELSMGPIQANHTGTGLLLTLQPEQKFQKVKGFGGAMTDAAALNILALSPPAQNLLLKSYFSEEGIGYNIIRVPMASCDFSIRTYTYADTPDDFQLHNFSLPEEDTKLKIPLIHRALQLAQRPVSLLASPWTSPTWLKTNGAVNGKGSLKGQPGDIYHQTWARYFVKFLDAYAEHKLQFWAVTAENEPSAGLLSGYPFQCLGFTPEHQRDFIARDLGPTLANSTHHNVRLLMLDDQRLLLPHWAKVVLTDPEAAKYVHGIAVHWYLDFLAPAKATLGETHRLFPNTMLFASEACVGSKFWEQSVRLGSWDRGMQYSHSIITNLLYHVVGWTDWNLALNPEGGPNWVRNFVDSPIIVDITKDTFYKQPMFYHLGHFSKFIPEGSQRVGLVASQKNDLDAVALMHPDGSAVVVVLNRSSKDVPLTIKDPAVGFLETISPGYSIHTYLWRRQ
Sequence of Cytochrome P450 2D6 (Homo sapiens) (P10635 whole entry, looked up): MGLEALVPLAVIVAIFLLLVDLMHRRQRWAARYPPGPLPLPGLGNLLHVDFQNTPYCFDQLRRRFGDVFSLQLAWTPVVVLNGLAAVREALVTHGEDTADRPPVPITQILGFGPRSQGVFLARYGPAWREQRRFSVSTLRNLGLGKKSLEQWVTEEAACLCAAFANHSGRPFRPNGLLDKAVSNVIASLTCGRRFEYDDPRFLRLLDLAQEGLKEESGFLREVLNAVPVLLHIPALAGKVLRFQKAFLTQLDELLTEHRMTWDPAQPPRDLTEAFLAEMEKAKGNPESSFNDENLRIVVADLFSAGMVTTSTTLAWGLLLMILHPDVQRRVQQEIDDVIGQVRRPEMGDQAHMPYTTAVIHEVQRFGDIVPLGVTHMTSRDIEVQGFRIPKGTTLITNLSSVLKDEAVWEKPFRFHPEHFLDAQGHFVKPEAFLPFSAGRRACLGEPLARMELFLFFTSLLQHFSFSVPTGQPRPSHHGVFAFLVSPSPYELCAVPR

Consider `O=S(=O)(c1ccccc1)N1CCC[C@@]2(CCN(c3ncccn3)C2)C1`, for which the Potency was > 11.4 µM (inactive) in assay [1] and > 46 µM (inactive) in [4]. Also, the activity change, negative = inhibition in [2] was 27.1% (inactive); in assay [7], 4.79% (inactive). The activity, negative = inhibition in assay [3] was -4.75% (inactive). Besides, the Potency result in [5] and in assay [6] was “inactive” in each case. Besides, the results for the max response in [7] (setting [18]) and in assay [7] (setting [19]) were 6.87% and 13%, respectively. Also, in assay [8], the result was inactive.

For `COc1ccc(C(=O)N2CCC3(CCCN(Cc4ccccc4)C3)CC2)cc1`, the results for the Potency in assay [1], in [4] and in [11] were > 11.4 µM (inactive), > 46 µM (inactive) and 7.94 µM (active), respectively. Also, the Potency result in assay [9], in assay [5], in assay [6] and in assay [10] was “inactive” throughout. The activity, negative = inhibition in [3] was -10.9% (inactive). Also, the activity change, negative = inhibition in assay [7] was 4.53% (inactive). The max response in [7] (setting [18]) turned out to be 1.31%; in assay [7] (setting [19]) it was 6.86%. Also, in assay [8], the outcome was inactive.

For the molecule `COc1ccc(C(=O)N2CCC3(CCN(Cc4ccc(C#N)cc4)CC3)CC2)cc1`, the Potency in assay [1] was > 11.4 µM (inactive); in assay [9] it was 12.6 µM (active); in assay [4], > 46 µM (inactive). Also, in [3], the activity, negative = inhibition is 0.785% (inactive). In addition, the Potency entry in assay [5] and in [6] was “inactive” each time. The activity change, negative = inhibition in assay [7] was 1.02% (inactive). Further, the figures for the max response in assay [7] (setting [18]) and in assay [7] (setting [19]) were 16.6% and 21%, respectively. For the same molecule, in [8], the outcome was inactive.

`O=C(c1csnn1)N1CCC2(CCCN(C(c3ccccc3)c3ccccc3)C2)CC1`: the Potency in [1] was > 11.4 µM (inactive); in assay [4], > 46 µM (inactive). The activity change, negative = inhibition is 1.14% (inactive) in assay [2] and -2.23% (inactive) in [7]. In assay [3], the activity, negative = inhibition was 18.5% (inactive). Further, the Potency result in [5] and in assay [6] was “inactive” in each case. In addition, the max response in assay [7] (setting [18]) was -8.01%; in assay [7] (setting [19]), -8.95%. In assay [8], the result was inactive.

Regarding `COc1ccc2[nH]cc(CCNc3ccnc(-c4cccc(NS(C)(=O)=O)c4)n3)c2c1`, the activity change, negative = inhibition is -8.22% (inactive) in assay [12] and 8.87% (inactive) in [7]. Also, the Potency in assay [9] is 1.58 µM (active); in assay [13], > 46 µM (inactive); in assay [4], > 46 µM (inactive). Moreover, the activity, negative = inhibition in assay [3] is -27.4% (inactive). The Potency result in assay [5], in assay [6], in assay [14] and in assay [16] was “inactive” in each case. Moreover, the call in assay [15] and in [8] was inactive. For the same molecule, the max response in assay [7] (setting [18]) was -1.88%; in assay [7] (setting [19]) it was 5.22%.

In the case of `O=C(c1ccncc1)N1CCC2(CCN(Cc3nccs3)CC2)CC1`, the activity change, negative = inhibition was 6.32% (inactive) in assay [12] and -1.51% (inactive) in [7]. In addition, the Potency entry in [9] and in assay [6] was “inactive” each time. Moreover, the activity, negative = inhibition in assay [3] is 4.96% (inactive). Besides, the Potency in assay [4] is > 46 µM (inactive). Further, the results for the max response in assay [7] (setting [18]) and in [7] (setting [19]) were 5.19% and 5.04%, respectively. Besides, the outcome in assay [8] was inactive.

Regarding `CC(=O)N1CCC[C@@]2(CCN(C(c3ccccc3)c3ccccc3)C2)C1`, the activity change, negative = inhibition is -0.322% (inactive) in assay [12], 3.9% (inactive) in assay [2] and -4.88% (inactive) in assay [7]. The activity, negative = inhibition in [3] is -10.9% (inactive). Moreover, in assay [4], the Potency is > 46 µM (inactive). Further, the Potency result in [5] and in assay [6] was “inactive” each time. For the same molecule, the max response in assay [7] (setting [18]) was -3.73%; in [7] (setting [19]) it was -8.87%. The result in assay [8] was inactive.

In the case of `Cc1cnc(CNc2nc(-c3ccc(N(C)C)cc3)nc3ccccc23)cn1`, the activity change, negative = inhibition in [12] is -17% (inactive); in assay [7] it was 11.9% (inactive). Besides, the Potency is 3.16 µM (active) in [9], > 46 µM (inactive) in assay [13], > 46 µM (inactive) in [4] and 5.01 µM (active) in assay [17]. In [3], the activity, negative = inhibition is 7.71% (inactive). In addition, the Potency result in assay [5], in assay [6], in assay [10] and in assay [14] was “inactive” throughout. The result in assay [15] and in assay [8] was inactive. In addition, the max response was 13.6% in [7] (setting [18]) and 26% in assay [7] (setting [19]).
